# Assay results: PMC7862700, “An all-to-all approach to the identification of sequence-specific readers for epigenetic DNA modifications on cytosine”
# How the values were obtained:
# Test in all cases: DAPPL (digital affinity profiling via proximity ligation, sequencing); 10 mM Tris-HCl pH 7.5, 50 mM NaCl, 1 mM DTT, 4% glycerol, room temperature, 30 min; GST-TFs on glutathione beads, 16-mer random dsDNA library, 0.1% formaldehyde crosslink after washing; high values mean tight binding
# [1] = target: T1, FEV (Homo sapiens, UniProt Q99581 1-238); conditions: protein: recombinant; tags: N-terminal GST; dsDNA, one strand shown
# T1 sequence: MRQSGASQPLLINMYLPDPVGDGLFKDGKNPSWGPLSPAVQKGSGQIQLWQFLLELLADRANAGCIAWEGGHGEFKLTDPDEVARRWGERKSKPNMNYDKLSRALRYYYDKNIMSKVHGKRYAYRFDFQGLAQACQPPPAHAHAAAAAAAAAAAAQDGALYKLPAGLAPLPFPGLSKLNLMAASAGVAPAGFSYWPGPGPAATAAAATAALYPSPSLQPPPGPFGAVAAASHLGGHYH
# Outline: (§1)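 In yeast, human transcription factors were expressed with a GST fusion, then pulled down on glutathione beads and given DNA barcodes. Pooled with a tag-only sample, they were exposed to 200 nmole of a 16-mer random double-stranded DNA library (Tris/NaCl/DTT/glycerol buffer, room temperature, 30 min), washed, crosslinked with 0.1% formaldehyde, proximity-ligated using BsaI/T4 ligase for 1 h at 37 °C, PCR-amplified and read on an Illumina NextSeq500. Each hexamer's frequency of reads for a factor, divided by the matching frequency for the tag-only sample, gives the binding signal.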
# [2] = target: ETV5 (Homo sapiens, UniProt P41161 1-510); conditions: protein: recombinant; tags: N-terminal GST; dsDNA, one strand shown
# Outline: as §1
# [3] = target: HSF1 (Homo sapiens, UniProt Q00613 1-529); conditions: protein: recombinant; tags: N-terminal GST; chain copies: 3; dsDNA, one strand shown
# Outline: as §1
# [4] = target: T2, SPIC (Homo sapiens, UniProt Q8N5J4 1-248); conditions: protein: recombinant; tags: N-terminal GST; dsDNA, one strand shown
# T2 sequence: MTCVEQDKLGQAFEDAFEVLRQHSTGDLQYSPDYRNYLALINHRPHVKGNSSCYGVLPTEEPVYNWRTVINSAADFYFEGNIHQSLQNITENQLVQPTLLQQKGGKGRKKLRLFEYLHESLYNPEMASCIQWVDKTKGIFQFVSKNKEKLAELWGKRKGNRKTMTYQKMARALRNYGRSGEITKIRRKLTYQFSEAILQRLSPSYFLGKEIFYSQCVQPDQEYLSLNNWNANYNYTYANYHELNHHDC
# Outline: as §1
# [5] = target: ELF4 (Homo sapiens, UniProt Q99607 1-663); conditions: protein: recombinant; tags: N-terminal GST; dsDNA, one strand shown
# Outline: as §1
# [6] = target: T3, ELK4 (Homo sapiens, UniProt P28324-2 1-405); conditions: protein: recombinant; tags: N-terminal GST; dsDNA, one strand shown
# T3 sequence: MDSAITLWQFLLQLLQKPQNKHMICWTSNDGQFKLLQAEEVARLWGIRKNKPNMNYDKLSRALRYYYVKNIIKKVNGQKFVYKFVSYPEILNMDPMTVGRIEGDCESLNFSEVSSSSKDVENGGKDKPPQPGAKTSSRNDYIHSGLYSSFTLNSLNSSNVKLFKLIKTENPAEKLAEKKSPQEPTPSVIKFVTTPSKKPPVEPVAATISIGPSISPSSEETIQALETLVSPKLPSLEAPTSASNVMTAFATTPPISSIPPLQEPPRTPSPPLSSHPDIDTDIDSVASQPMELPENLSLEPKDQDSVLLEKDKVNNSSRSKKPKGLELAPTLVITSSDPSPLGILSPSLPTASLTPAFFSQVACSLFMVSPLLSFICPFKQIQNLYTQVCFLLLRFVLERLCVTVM
# Outline: as §1
# [7] = target: T4, ETV2 (Homo sapiens, UniProt O00321 1-342); conditions: protein: recombinant; tags: N-terminal GST; dsDNA, one strand shown
# T4 sequence: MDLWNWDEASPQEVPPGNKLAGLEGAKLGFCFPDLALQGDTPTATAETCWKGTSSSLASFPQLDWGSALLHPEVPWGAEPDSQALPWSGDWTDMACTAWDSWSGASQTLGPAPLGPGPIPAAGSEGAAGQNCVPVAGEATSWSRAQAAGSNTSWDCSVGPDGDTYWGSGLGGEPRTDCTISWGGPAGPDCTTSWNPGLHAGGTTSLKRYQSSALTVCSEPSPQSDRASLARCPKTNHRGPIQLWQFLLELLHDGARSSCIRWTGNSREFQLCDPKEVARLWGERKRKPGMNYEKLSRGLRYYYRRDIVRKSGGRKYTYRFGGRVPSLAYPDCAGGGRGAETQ
# Outline: as §1
# [8] = target: T5, ELF3 (Homo sapiens, UniProt P78545 1-371); conditions: protein: recombinant; tags: N-terminal GST; dsDNA, one strand shown
# T5 sequence: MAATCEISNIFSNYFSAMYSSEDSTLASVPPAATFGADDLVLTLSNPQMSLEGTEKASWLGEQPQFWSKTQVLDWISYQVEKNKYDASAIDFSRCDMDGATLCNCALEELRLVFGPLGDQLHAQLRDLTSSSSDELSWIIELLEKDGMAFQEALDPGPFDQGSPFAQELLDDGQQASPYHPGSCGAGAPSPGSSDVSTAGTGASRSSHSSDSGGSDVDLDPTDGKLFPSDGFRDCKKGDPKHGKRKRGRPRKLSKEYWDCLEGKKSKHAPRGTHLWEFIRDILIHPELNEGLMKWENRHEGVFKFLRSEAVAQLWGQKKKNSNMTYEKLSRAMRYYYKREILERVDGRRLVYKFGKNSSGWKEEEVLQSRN
# Outline: as §1
# [9] = target: CRX (Homo sapiens, UniProt O43186 1-299); conditions: protein: recombinant; tags: N-terminal GST; dsDNA, one strand shown
# Outline: as §1
# [10] = target: ETV1 (Homo sapiens, UniProt P50549 1-477); conditions: protein: recombinant; tags: N-terminal GST; dsDNA, one strand shown
# Outline: as §1
# [11] = target: T6, ERF (Homo sapiens, UniProt P50548 1-548); conditions: protein: recombinant; tags: N-terminal GST; dsDNA, one strand shown
# T6 sequence: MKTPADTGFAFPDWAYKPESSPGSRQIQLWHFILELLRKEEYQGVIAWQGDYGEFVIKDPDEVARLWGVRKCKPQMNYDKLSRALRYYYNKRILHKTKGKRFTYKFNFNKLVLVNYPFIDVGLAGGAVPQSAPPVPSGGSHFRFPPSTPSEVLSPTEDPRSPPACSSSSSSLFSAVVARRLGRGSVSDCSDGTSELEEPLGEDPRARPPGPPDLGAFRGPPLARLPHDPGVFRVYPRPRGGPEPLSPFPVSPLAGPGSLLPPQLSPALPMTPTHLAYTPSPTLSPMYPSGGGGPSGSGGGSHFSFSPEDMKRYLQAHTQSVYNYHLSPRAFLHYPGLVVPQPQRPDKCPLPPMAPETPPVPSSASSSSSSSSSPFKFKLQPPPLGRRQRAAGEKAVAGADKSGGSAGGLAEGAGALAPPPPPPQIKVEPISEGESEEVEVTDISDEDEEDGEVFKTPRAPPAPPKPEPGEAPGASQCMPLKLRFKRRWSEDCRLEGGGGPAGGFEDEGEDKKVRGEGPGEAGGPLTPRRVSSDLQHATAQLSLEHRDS
# Outline: as §1
# [12] = target: T7, ETV3L (Homo sapiens, UniProt Q6ZN32 1-361); conditions: protein: recombinant; tags: N-terminal GST; dsDNA, one strand shown
# T7 sequence: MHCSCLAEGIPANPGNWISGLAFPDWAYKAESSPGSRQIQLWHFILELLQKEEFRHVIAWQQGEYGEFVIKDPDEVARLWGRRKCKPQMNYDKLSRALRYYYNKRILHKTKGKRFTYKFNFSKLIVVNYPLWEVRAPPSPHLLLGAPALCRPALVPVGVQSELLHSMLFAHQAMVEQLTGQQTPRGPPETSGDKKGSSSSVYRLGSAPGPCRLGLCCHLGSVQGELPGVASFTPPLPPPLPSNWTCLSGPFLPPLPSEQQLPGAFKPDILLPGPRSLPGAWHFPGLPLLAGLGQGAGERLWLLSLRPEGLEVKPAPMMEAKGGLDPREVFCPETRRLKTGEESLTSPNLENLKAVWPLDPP
# Outline: as §1
# [13] = target: T8, ETS2 (Homo sapiens, UniProt P15036 1-469); conditions: protein: recombinant; tags: N-terminal GST; dsDNA, one strand shown
# T8 sequence: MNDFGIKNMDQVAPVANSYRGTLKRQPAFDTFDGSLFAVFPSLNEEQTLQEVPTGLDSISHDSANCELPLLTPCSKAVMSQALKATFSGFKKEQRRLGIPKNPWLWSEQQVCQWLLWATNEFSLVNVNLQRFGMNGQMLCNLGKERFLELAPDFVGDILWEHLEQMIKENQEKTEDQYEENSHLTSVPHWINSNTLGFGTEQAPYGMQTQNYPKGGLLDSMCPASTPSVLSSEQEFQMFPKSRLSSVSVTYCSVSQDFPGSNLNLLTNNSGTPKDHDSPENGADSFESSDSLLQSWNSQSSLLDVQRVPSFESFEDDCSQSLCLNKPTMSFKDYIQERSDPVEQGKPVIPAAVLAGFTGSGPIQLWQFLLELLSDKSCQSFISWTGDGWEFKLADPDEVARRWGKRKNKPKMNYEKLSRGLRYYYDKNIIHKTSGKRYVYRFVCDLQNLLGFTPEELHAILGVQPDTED
# Outline: as §1
# [14] = target: T9, SPDEF (Homo sapiens, UniProt O95238 1-335); conditions: protein: recombinant; tags: N-terminal GST; dsDNA, one strand shown
# T9 sequence: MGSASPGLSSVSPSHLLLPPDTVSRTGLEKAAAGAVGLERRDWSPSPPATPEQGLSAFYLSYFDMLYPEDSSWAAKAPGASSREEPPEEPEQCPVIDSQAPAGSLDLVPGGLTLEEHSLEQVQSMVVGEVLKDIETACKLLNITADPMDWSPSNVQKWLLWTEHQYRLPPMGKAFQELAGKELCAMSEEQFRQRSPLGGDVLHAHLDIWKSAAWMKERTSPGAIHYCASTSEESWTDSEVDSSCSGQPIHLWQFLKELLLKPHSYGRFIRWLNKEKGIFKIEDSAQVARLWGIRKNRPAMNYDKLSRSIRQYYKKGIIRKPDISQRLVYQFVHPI
# Outline: as §1
# [15] = target: T10, ETV7 (Homo sapiens, UniProt Q9Y603 1-341); conditions: protein: recombinant; tags: N-terminal GST; dsDNA, one strand shown
# T10 sequence: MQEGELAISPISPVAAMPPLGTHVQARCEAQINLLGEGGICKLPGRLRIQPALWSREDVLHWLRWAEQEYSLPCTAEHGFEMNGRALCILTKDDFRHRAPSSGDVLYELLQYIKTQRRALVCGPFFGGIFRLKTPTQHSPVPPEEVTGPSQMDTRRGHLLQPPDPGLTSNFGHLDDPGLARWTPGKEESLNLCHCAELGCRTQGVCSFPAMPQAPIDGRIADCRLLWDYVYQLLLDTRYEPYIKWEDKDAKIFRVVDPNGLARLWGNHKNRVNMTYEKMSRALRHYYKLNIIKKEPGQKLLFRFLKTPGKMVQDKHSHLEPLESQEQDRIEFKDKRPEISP
# Outline: as §1
# [16] = target: T11, ELF5 (Homo sapiens, UniProt Q9UKW6-2 1-255); conditions: protein: recombinant; tags: N-terminal GST; dsDNA, one strand shown
# T11 sequence: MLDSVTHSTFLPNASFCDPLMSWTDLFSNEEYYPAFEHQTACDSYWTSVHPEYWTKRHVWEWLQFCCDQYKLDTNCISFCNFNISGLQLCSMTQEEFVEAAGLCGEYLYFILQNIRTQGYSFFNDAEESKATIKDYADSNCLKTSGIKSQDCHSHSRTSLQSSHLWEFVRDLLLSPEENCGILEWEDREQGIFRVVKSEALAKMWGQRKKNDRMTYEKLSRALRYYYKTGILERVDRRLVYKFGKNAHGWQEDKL
# Outline: as §1
# [17] = target: T12, ETV3 (Homo sapiens, UniProt P41162-2 1-143); conditions: protein: recombinant; tags: N-terminal GST; dsDNA, one strand shown
# T12 sequence: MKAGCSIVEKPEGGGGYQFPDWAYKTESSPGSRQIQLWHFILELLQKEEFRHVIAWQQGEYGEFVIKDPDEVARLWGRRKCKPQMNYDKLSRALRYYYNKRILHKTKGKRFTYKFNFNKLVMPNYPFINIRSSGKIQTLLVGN
# Outline: as §1
# [18] = target: ETV6 (Homo sapiens, UniProt P41212 1-452); conditions: protein: recombinant; tags: N-terminal GST; dsDNA, one strand shown
# Outline: as §1
# HSF1, sequence (Q00613 whole entry): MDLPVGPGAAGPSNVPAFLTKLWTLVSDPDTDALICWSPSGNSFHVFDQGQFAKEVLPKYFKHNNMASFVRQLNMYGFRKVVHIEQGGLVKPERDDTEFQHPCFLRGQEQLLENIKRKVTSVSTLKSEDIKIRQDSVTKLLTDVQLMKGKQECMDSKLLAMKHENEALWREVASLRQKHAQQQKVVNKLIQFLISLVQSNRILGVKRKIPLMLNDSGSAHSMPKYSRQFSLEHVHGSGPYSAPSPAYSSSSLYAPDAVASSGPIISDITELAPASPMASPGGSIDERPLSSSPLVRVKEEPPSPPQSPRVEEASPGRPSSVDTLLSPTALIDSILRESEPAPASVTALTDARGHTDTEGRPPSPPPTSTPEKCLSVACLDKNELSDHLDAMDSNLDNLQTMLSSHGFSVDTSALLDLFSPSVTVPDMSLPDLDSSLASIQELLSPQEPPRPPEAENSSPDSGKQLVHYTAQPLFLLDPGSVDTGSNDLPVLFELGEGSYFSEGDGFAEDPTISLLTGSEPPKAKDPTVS
# ELF4, sequence (Q99607 whole entry): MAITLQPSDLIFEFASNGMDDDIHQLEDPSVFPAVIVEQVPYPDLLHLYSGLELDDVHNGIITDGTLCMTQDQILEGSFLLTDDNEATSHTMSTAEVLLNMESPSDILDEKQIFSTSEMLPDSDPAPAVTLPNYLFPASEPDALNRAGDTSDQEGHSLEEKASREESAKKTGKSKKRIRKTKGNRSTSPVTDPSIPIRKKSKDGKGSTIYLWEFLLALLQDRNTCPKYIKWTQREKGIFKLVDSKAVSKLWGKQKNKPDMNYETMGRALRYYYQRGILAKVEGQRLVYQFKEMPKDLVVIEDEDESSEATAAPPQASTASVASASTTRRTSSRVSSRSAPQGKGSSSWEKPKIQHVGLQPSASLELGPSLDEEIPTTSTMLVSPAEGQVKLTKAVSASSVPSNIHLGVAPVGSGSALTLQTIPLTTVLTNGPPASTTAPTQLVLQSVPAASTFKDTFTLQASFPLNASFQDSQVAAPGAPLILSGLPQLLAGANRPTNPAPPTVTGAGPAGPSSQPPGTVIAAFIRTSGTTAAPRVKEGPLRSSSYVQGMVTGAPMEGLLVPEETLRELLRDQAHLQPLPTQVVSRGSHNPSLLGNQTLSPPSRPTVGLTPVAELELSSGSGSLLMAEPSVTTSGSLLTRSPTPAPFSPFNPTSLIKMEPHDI
# CRX, sequence (O43186 whole entry): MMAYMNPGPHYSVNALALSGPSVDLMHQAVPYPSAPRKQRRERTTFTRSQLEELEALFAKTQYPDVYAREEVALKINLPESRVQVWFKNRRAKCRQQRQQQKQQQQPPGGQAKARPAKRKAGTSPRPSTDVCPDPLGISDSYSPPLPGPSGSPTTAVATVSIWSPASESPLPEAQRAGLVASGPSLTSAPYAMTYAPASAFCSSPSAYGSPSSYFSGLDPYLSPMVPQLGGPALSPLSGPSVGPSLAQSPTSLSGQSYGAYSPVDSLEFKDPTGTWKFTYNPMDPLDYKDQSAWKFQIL
# ETV1, sequence (P50549 whole entry): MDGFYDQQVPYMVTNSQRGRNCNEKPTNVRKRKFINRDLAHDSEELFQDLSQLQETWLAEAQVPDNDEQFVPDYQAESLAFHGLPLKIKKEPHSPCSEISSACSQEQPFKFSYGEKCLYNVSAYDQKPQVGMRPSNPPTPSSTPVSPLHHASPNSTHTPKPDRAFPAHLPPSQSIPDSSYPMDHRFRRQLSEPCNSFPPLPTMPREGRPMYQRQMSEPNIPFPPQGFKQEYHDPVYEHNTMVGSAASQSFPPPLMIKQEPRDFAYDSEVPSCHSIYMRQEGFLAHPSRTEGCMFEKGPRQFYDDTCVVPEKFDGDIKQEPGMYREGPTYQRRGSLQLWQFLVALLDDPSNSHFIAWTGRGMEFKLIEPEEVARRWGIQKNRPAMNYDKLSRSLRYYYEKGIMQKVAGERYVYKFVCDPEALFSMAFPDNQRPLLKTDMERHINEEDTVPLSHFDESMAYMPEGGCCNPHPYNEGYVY
# ETV6, sequence (P41212 whole entry): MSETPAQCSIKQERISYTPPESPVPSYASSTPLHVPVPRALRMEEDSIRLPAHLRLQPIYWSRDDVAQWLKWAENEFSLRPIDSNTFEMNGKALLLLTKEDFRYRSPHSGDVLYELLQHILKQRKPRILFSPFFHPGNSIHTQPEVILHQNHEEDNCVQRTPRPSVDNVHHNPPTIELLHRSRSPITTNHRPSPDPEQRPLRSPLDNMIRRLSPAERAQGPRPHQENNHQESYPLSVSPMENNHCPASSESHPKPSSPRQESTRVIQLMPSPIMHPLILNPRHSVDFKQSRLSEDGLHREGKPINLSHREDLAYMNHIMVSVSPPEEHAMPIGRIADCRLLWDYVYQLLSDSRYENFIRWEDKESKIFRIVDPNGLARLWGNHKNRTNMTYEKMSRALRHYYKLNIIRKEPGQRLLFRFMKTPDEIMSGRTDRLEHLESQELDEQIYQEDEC
# ETV5, sequence (P41161 whole entry): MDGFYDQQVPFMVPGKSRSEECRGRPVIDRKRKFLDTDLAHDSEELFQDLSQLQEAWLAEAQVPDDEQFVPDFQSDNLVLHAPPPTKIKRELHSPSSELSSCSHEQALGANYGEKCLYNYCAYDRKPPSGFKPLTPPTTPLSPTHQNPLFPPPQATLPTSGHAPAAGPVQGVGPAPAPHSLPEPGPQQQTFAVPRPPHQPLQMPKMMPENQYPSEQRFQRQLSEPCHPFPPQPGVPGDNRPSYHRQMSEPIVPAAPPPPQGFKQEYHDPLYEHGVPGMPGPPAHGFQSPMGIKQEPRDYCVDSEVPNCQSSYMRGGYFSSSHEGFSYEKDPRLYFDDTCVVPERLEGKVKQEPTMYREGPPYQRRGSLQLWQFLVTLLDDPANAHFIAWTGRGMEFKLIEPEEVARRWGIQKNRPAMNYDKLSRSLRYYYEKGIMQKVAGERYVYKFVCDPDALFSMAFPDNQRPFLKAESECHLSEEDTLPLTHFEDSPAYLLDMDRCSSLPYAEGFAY
sequence,measurement,setting,value
AAAATT,binding signal,[1],"1.29 fold enrichment (6-mer frequency, TF over GST control)"
same,binding signal,[2],"1.4 fold enrichment (6-mer frequency, TF over GST control)"
same,binding signal,[3],"1.73 fold enrichment (6-mer frequency, TF over GST control)"
same,binding signal,[4],"1.2 fold enrichment (6-mer frequency, TF over GST control)"
same,binding signal,[5],"1.41 fold enrichment (6-mer frequency, TF over GST control)"
same,binding signal,[6],"1.34 fold enrichment (6-mer frequency, TF over GST control)"
same,binding signal,[7],"1.54 fold enrichment (6-mer frequency, TF over GST control)"
same,binding signal,[8],"1.43 fold enrichment (6-mer frequency, TF over GST control)"
same,binding signal,[9],"1.46 fold enrichment (6-mer frequency, TF over GST control)"
same,binding signal,[10],"1.36 fold enrichment (6-mer frequency, TF over GST control)"
same,binding signal,[11],"1.48 fold enrichment (6-mer frequency, TF over GST control)"
same,binding signal,[12],"1.49 fold enrichment (6-mer frequency, TF over GST control)"
same,binding signal,[13],"1.4 fold enrichment (6-mer frequency, TF over GST control)"
same,binding signal,[14],"1.26 fold enrichment (6-mer frequency, TF over GST control)"
same,binding signal,[15],"1.5 fold enrichment (6-mer frequency, TF over GST control)"
same,binding signal,[16],"1.29 fold enrichment (6-mer frequency, TF over GST control)"
same,binding signal,[17],"1.31 fold enrichment (6-mer frequency, TF over GST control)"
same,binding signal,[18],"1.33 fold enrichment (6-mer frequency, TF over GST control)"
